This experiment concerns HepG2. Put plainly: GSK_TCMDC: Percent inhibition of human HepG2 cell line. Test compounds present at 10uM. The experiment is classed as functional.
Turning to `O=C(NCc1cccc(F)c1)Nc1ccc(-c2cccc(-c3nc4ccccc4[nH]3)c2)cc1`, the Inhibition stood at 14%.
Under `Cc1cc(C)c(-c2n[nH]c3c2C(c2cccc(Cl)c2)N(Cc2ccco2)C3=O)c(O)c1` (configuration not stated) stands 0%.
In turn, `CN1CCC[C@H]1COc1ccc(CN2CC[C@H](NC(=O)c3ccc(Cl)c(Cl)c3)C2)c2ccccc12.O=C(O)C(F)(F)F` gave an Inhibition of 47%.
Then `CC12CCC(C(=O)N(CC(O)Cn3c4ccc(Cl)cc4c4cc(Cl)ccc43)C1=O)C2(C)C` (configuration not stated), with 0%.
Under `CS(=O)(=O)CCNCc1cccc(-c2ccc3c(Nc4ccc(Oc5cccnc5)cc4)ccnc3c2)c1` stands 27%; under `COc1ccccc1C(C)NCC(=O)Nc1cccc(C(=O)Nc2cccc(C(F)(F)F)c2)c1` (configuration not stated), 34%.
Molecule `Cc1cccc2nc(-c3cccc(-c4cccc(CNCCN5CCNCC5)c4)c3)[nH]c12.O=C(O)C(F)(F)F` gave an Inhibition of 11%.
Then `CC(C)(C)c1ccc(CN2CCC(CNC(=O)c3cc(-c4cccc(Cl)c4)cs3)C2)cc1.O=C(O)C(F)(F)F` (configuration not stated), with 44%; and `Cn1nc(C(F)(F)F)c(-c2ccc(Br)cc2)c1NC(=O)Cc1ccccc1F`, with 6%; and `COc1ccc(N2CCN(CCCCNC(=O)c3ccc(NC(=O)c4ccc(C(F)(F)F)cc4)cc3)CC2)c(OC)c1`, with 4%.
Under `Cl.O=C(C=Cc1ccc(C(=O)Nc2ccc(C3=NCCN3)cc2)cc1)Nc1ccc(C2=NCCN2)cc1` stands 0%; under `Cc1ccccc1C1CCN(C2CCC(NC(=O)/C=C/c3ccc4c(c3)OC(F)(F)O4)CC2)CC1` (configuration not stated), 75%; under `CCCc1cc(=O)oc2cc(OC)c(C(=O)CC(C)C)c(OC)c12`, 3%.
With `Cc1ccc(NC(C)C(=O)Nc2ccccc2)cc1S(=O)(=O)N1CCCCCC1` (configuration not stated), the Inhibition was 12%.
Then `COc1ccc(Br)cc1/C=C/C(=O)Nc1ccc2c(c1)CCCN(C)C2`, with 8%.
Molecule `CC(=O)Nc1nc(C(=O)Nc2cccc(-c3ccc(-c4nc5cccc(C)c5[nH]4)s3)c2)cs1` registered an Inhibition of 14%.
`CC(CN(C)C)C(=O)Nc1cccc(-c2ccc(-c3nc4cc(F)ccc4[nH]3)s2)c1` (configuration not stated) displayed an Inhibition of 3%.
Under `Cl.Nc1ccc(-c2cc(Cl)cc(Cl)c2)cc1-c1cc2ccccc2[nH]1` stands 0%; under `O=C(CSc1nc(-c2ccccc2Cl)ns1)Nc1cccc(F)c1`, 0%; under `Cc1[nH]c(C)c(-c2ccc(OCc3cccc(C(F)(F)F)c3)nc2)c(=O)c1Br`, 37%.
Then `COc1cc2c(Nc3ccc(NC(=O)c4ccccc4)cc3)ncnc2cc1OCCCN1CCOCC1`, with 14%; and `O=C(O)C(F)(F)F.c1cc(CN2CCN(c3ccncc3)CC2)cc(-c2cccc(-c3nc4ccccc4[nH]3)c2)c1`, with 35%; and `O=C(Nc1ccc([N+](=O)[O-])cc1)Nc1cc(OCC(F)(F)F)cc(OCC(F)(F)F)c1`, with 71%.
Under `COc1ccc(-c2nc3c(NCc4ccccc4)nccc3[nH]2)c(OC)c1` stands 16%; under `COc1ccc(CCn2c(=N)c(C(=O)NCc3cccnc3)cc3c(=O)n4ccccc4nc32)cc1`, 16%.
In turn, `O=C(/C=C/c1ccc(Cl)c(Cl)c1)NCCCCCN1CCCN(C(=O)Nc2cccc(Cl)c2)CC1` returned an Inhibition of 11%.
Then `O=C(NOCCOc1ccccc1)c1ccccc1`, with 0%; and `Cc1cc2c(NC(=O)NC3CCN(Cc4ccc(Cl)c(Cl)c4)CC3)cccc2cn1.Cl`, with 11%.
`O=C(c1cc(-c2ccccc2)n[nH]1)N1CCN(S(=O)(=O)c2ccc(Cl)s2)CC1` yielded an Inhibition of 9%.
Under `COc1ccc(-n2cc(C(=O)c3cc(Br)ccc3O)cc(C#N)c2=O)cc1Cl` stands 29%; under `CCCCNCc1ccc(-c2nc(CN(CCCn3ccnc3)C(=O)C3COc4ccccc4O3)cs2)cc1.O=C(O)C(F)(F)F` (configuration not stated), 6%.
Consider `CC(C)C[C@H](NC(=O)c1cc2ccccc2s1)C(=O)N[C@H]1CCN(Cc2ccc(OC[C@@H]3CCCN3C)c3ccccc23)C1.O=C(O)C(F)(F)F`, for which the Inhibition stood at 69%.
Then `COc1ccc(CC(=O)Nc2ccc(Nc3nc(C)cc(N(C)C)n3)cc2)cc1`, with 17%; and `Cc1cc(NCCC(=O)Nc2ccccc2)nc(NCC2CCCCC2)n1.O=C(O)C(F)(F)F`, with 14%.
In turn, `COc1cccc(C(O)CNc2ccnc(Nc3cccc(-c4csc(C)n4)c3)n2)c1` (configuration not stated) returned an Inhibition of 38%.
Then `Fc1cccc(COc2ccc(Nc3ncnc4cc(/C=C/[C@@H]5CCCN5)sc34)cc2Cl)c1`, with 17%; and `Br.Oc1ccc(CCNCCCCCCNCCc2ccc(Cl)c(Cl)c2)cc1O`, with 21%.

As a reminder, the Inhibition is the relative decrease from the control value, in per cent.

(Values after ChEMBL document CHEMBL1157539, “Thousands of chemical starting points for antimalarial lead identification” (Nature, 2010).)
